From ChEMBL document CHEMBL3988442, “University of Dundee, Small-Polar-MMV Screening Library” (2021)
For some assays here: Entries with a potency or affinity are not part of this list.

How the values were obtained:
Set-up in all cases: scale not given: direction of the effect not stated beside the values
[1] = molecular target: Protein translocase subunit SecA (Escherichia coli (strain K12)) (UniProt P10408); test: Assay to Identify E. coli SecA ATPase Inhibitors; format: functional; conditions: 30 µM
[2] = molecular target: T1, Ubiquitin-activating enzyme e1, putative (Leishmania donovani (strain BPK282A1)) (UniProt E9BSI1); test: Leishmania donovani Ubiquitin Activating Enzyme (LdE1); format: functional; conditions: 30 µM
T1 sequence (whole entry): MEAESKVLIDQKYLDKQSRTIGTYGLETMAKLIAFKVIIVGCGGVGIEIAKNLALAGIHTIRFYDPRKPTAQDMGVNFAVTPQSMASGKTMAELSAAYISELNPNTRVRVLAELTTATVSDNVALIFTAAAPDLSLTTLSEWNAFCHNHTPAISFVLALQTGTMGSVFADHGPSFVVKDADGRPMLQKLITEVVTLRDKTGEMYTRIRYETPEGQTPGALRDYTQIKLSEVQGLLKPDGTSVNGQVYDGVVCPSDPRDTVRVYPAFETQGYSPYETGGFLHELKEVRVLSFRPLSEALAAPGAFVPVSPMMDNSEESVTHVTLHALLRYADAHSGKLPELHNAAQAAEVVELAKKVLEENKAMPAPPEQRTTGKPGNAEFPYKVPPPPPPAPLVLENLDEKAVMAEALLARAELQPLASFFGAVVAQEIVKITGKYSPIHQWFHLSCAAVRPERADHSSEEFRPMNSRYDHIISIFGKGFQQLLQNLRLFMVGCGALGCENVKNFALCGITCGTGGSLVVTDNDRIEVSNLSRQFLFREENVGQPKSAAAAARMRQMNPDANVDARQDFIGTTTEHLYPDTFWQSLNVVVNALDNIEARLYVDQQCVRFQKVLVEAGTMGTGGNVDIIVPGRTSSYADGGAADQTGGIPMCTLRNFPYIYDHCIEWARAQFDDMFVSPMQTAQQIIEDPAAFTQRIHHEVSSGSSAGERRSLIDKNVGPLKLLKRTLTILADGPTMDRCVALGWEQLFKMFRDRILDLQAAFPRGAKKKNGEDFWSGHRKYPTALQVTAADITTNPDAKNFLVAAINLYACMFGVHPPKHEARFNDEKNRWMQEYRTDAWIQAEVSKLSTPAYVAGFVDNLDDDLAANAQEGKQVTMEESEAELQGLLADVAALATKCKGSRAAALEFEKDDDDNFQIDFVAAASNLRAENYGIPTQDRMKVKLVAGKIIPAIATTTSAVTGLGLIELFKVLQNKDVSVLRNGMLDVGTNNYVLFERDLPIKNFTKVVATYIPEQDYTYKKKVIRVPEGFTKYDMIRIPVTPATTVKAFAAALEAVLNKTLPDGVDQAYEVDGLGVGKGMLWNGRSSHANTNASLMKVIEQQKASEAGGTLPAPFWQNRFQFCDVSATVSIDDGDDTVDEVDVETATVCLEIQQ

[3] = molecular target: AMP-activated protein kinase, AMPK (Homo sapiens) (UniProt P54646+O43741+P54619+Q9UGJ0+Q9Y478+Q13131+Q9UGI9); test: AMP-dependent Kinase enzyme assay. An in vitro enzyme assay that detects ADP turnover that is directly proportional to AMPK activity. This uses naive AMPK that is activated during the assay with MK-8722; format: functional; conditions: 30 µM
[4] = molecular target: Sialic acid-binding Ig-like lectin 9 (Homo sapiens) (UniProt Q9Y336); test: Hs-Siglec9 ALPHAscreen SOP 20170721; conditions: 10 µM
Trypanosoma cruzi = test: Trypanosoma cruzi phosphomannomutase and mannose-1-phosphate guanylyltransferase assay; format: functional; conditions: 10 µM
[5] = molecular target: T2, Arginase-2, mitochondrial (Homo sapiens) (UniProt P78540); test: in vitro enzyme assay to detect the production of urea directly proportional to the activity of Arginase II; format: functional; conditions: 33.3 µM; further: in the data most compounds retested in dose-response had high values
T2 sequence (whole entry): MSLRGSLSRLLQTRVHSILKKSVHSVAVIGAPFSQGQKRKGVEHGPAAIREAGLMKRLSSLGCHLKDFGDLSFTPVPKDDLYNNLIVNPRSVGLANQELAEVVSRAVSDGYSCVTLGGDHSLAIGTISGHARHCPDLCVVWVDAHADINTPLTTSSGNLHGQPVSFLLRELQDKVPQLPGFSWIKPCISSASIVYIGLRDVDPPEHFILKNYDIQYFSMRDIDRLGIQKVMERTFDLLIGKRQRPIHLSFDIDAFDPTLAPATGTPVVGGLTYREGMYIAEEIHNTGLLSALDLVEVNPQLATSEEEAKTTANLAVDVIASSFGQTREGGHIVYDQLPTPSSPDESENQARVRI

[6] = molecular target: T3, Proteasome subunit beta (Trypanosoma cruzi) (UniProt O96673); test: Trypanosoma cruzi proteasome chymotrypsin-like activity (TcProtChymo) assay.; further: in the data most compounds retested in dose-response had high values; format: functional; conditions: 9.37 µM
T3 sequence (whole entry): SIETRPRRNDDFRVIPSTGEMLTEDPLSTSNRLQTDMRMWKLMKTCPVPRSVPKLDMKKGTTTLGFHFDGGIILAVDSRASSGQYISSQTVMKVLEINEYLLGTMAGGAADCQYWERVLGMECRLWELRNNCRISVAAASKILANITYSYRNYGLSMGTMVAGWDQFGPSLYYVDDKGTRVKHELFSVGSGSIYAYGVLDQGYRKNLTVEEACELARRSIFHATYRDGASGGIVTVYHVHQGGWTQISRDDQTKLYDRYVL

Homo sapiens = species: Homo sapiens; test: To identify inhibition of the IFN signalling (Jak-Stat) pathway via expression of an eGFP reporter gene under the control of an IFN-stimulated response element (ISRE) containing MxA promoter.; format: functional; conditions: 30 µM
[7] = molecular target: T4, Tyrosyl-tRNA synthetase, putative (Trypanosoma cruzi (strain CL Brener)) (UniProt Q4DSP6); test: Trypanosoma cruzi tyrosyl tRNA synthetase (TcYRS) _High Tyrosine SOP; format: functional; conditions: 30 µM; further: in the data most compounds retested in dose-response had high values
T4 sequence (whole entry): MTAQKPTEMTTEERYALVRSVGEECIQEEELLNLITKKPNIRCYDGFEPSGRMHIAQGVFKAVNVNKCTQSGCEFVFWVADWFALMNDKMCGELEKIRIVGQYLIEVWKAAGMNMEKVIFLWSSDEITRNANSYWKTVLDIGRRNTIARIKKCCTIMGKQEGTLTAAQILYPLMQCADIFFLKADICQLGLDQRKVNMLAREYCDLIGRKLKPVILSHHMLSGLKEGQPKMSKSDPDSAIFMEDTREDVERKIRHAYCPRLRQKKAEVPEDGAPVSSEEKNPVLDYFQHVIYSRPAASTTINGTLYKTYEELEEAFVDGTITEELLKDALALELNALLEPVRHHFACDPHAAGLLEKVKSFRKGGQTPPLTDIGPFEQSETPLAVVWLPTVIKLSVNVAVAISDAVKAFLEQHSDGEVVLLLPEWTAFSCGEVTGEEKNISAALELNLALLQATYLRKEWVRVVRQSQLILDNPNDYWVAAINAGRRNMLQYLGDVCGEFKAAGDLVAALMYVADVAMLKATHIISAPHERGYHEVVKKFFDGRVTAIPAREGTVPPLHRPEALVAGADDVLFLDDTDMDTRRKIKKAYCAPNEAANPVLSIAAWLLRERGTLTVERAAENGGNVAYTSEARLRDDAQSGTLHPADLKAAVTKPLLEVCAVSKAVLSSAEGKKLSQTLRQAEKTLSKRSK

[8] = molecular target: T4, Tyrosyl-tRNA synthetase, putative (Trypanosoma cruzi (strain CL Brener)); test: Trypanosoma cruzi tyrosyl tRNA synthetase (TcYRS) SOP; format: functional; conditions: 30 µM
[9] = molecular target: Chromo domain-containing protein 1 (Saccharomyces cerevisiae (strain ATCC 204508 / S288c) (Baker's yeast)) (UniProt P32657); test: ScCHD-1 Enzyme Inhibition Assay; format: functional; conditions: 30 µM; further: in the data most compounds retested in dose-response had high values
Sequence of Chromo domain-containing protein 1 (Saccharomyces cerevisiae (strain ATCC 204508 / S288c) (Baker's yeast)) (P32657 whole entry, the tested form may be a part): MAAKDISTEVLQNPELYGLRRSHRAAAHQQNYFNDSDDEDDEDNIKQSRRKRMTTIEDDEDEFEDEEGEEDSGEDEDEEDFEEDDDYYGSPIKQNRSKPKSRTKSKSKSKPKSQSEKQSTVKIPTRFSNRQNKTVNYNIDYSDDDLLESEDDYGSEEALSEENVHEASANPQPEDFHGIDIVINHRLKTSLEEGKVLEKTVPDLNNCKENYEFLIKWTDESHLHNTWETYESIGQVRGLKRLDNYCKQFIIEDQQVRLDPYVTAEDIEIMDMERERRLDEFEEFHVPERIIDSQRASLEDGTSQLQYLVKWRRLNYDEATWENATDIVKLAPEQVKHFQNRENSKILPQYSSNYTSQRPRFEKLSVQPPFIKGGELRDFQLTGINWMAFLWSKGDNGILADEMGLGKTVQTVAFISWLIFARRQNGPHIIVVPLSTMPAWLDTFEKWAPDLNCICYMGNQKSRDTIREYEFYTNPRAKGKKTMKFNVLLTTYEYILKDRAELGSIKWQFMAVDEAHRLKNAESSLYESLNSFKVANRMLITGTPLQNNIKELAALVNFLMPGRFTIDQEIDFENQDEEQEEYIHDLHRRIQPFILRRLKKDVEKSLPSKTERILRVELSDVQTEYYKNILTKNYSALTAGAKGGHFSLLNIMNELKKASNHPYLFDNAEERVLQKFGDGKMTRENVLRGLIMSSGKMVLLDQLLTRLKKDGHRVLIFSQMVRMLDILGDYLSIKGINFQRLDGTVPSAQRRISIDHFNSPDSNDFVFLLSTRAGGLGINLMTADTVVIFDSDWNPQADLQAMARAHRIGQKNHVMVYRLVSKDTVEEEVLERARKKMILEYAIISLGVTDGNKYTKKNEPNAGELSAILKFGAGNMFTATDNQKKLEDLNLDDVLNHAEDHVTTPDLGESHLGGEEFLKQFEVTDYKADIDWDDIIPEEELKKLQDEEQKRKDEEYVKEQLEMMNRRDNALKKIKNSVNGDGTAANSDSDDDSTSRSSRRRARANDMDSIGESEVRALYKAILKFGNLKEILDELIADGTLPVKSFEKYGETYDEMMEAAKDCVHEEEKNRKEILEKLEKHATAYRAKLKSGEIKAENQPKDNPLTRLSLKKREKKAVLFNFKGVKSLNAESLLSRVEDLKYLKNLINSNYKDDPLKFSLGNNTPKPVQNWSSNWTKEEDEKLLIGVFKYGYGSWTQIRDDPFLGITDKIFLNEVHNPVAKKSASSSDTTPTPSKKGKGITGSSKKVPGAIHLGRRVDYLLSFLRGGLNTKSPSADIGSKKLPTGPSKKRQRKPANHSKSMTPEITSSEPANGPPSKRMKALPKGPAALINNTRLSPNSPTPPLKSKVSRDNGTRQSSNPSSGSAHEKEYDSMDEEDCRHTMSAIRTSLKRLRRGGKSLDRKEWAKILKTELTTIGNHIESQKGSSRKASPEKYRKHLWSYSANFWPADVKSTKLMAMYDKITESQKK

Sequence of Protein translocase subunit SecA (Escherichia coli (strain K12)) (P10408 whole entry): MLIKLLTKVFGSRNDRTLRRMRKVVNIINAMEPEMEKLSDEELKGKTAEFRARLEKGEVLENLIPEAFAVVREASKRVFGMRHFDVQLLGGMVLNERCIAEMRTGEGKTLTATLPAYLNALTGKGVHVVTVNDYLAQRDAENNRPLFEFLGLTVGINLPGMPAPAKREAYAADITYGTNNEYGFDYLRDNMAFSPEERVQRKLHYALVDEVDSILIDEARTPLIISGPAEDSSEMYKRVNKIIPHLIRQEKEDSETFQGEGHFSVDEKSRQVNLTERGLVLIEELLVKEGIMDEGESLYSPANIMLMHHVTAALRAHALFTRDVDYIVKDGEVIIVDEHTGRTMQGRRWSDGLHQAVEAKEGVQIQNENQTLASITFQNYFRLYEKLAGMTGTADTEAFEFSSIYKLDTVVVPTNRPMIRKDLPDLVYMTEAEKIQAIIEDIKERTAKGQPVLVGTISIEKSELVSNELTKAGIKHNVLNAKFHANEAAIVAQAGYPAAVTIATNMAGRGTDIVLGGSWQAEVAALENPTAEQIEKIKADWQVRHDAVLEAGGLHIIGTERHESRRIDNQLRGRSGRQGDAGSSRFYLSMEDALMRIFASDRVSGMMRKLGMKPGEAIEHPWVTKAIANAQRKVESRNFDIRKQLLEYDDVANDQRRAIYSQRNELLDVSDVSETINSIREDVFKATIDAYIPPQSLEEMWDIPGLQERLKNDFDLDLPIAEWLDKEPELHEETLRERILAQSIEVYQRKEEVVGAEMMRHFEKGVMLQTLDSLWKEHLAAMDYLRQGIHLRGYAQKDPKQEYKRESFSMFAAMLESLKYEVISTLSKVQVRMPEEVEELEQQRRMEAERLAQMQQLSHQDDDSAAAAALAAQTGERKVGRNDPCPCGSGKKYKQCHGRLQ
Sequence of Sialic acid-binding Ig-like lectin 9 (Homo sapiens) (Q9Y336 whole entry): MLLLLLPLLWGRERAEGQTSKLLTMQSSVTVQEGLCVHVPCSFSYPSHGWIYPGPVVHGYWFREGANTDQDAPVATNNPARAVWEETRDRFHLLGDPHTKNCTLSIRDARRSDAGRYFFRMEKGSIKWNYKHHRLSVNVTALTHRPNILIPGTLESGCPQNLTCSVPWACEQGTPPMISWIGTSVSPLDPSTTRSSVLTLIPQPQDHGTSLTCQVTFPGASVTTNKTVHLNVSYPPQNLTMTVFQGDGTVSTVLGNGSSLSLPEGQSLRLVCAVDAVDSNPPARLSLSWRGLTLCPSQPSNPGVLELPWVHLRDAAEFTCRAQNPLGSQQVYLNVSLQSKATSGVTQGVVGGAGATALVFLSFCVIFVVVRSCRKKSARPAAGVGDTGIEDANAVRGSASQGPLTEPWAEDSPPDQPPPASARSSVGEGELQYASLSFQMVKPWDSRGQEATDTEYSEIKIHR

Row | Structure (SMILES) | Percent Effect [1] [%] | Percent Effect [2] [%] | Percent Effect [3] [%] | Percent Effect [4] [%] | Percent Effect (Trypanosoma cruzi) [%] | Percent Effect [5] [%] | Percent Effect [6] [%] | Percent Effect (Homo sapiens) [%] | Percent Effect [7] [%] | Percent Effect [8] [%] | Percent Effect [9] [%]
1 | Cc1cc(C(=O)N2CCCCC2C)ccc1NCCCO (configuration not stated) | -2.03 | -2.6 | 3.91 | 5.61 | -3 | 0.712 | 4.73 | -4.27 | 3.88 | 7.32 | -0.238
2 | CS(=O)(=O)NCc1cnc2n1CCN(Cc1ccsc1)CC2 | 1.5 | 21.9 | -6.69 | 5.11 | -5.16 | -18 | 14.6 | 18.3 | 8.33 | 3.7 | 0.00549
3 | O=C(NC1CC1)[C@H]1CC[C@@H]2[C@@H](CCN2c2ncc(F)cn2)O1 | -3.27 | 2.6 | 0.23 | 1.05 | -0.688 | -2.76 | 4.16 | 11 | 3.23 | 1.24 | 134
4 | Nc1nc(C2CCN(C(=O)c3cncs3)CC2)cs1 | -7.01 | 12.2 | 9.81 | 5.35 | 1.38 | 0.232 | 3.59 | -3.51 | 3.23 | 11.7 | -8.22
5 | Cc1nc(N2CCOCC2)nc2c1CCN(C(=O)NC1CCCC1)CC2 | -0.181 | 6.67 | -1.67 | -6.84 | -11 | -6.16 | 19.2 | 0.0839 | -2.12 | 0 | -10.6
6 | Cc1cc(CN2CCN(c3nn4cc(C)nc4s3)CC2)on1 | -0.836 | 16.5 | 4.65 | 3 | -0.923 | 0.215 | 20.4 | 6.94 | 7.29 | 15.2 | -20.7
7 | Cc1cc(CNc2ccc(C(=O)N3CCCC(C)C3)cc2C)no1 (configuration not stated) | -4.07 | 10.4 | 0.477 | -5.45 | -6.18 | -1.42 | 3.72 | 37.9 | 5.83 | 14.6 | -5.48
8 | COCCCNC(=O)CN(C)C(=O)c1cc(C)ccc1O | -3.14 | 16.2 | -6.15 | -4.94 | -5.48 | -0.924 | 7 | -3.62 | 3.96 | 15.8 | -7.89
9 | CN(Cc1ccco1)C[C@H]1OC[C@@H]2CCN(Cc3cccnc3)C[C@@H]21 | -2.62 | 10.7 | 0.611 | -1.35 | 0.772 | -51.1 | 8.55 | 1.18 | 0 | 10 | -2.25
10 | CC(Cn1ccnc1)NC(=O)N1CCN(Cc2cccnc2)CC1 (configuration not stated) | -5 | 18.4 | -6.12 | 5.79 | 8.46 | -3.83 | 11.5 | 4.46 | 7.35 | 19.5 | -10.3
11 | COCCN1CCC(CN(CC2CCCO2)C(=O)CCNC(C)=O)CC1 (configuration not stated) | -1.45 | -4.17 | -2.84 | -5.53 | -1.26 | 0.883 | 1.75 | -4.52 | 0 | 0 | 1.82
12 | CC(C)c1cc(NC(=O)CN2CCc3c(nc(C(C)C)n3C)C2)on1 | -0.514 | 0 | -3.17 | 8.75 | 2.62 | -4.98 | 17.9 | 12 | 5.83 | 9.76 | -7.27
13 | Cn1cc(Br)c(=O)c(NS(=O)(=O)c2cc(F)ccc2Cl)c1 | -3.11 | 2.7 | -8.02 | 5.84 | 9.07 | -2.38 | 13.3 | 6.19 | 0.529 | -2.44 | -0.642
14 | O=C(CCn1cccn1)N1CCN(CC(F)F)CC1 | -2.93 | 16.2 | -2.79 | -4.78 | -0.836 | 0.554 | 4.13 | 14.6 | 9.9 | 25.6 | -5.97
15 | Cc1cccnc1NC(=O)C(C)Cn1nc(C(F)(F)F)cc1C (configuration not stated) | -1.64 | -4 | 2.53 | 4.76 | -3.73 | -1.94 | 11.8 | -10.4 | 3.17 | 2.56 | -1.89
16 | CCc1nccn1C1CCCN(C(=O)c2cn3c(C)cccc3n2)C1 (configuration not stated) | -5.71 | 10.5 | -0.577 | 8.35 | 3.6 | -9.47 | 6.04 | -0.411 | 3.19 | 15.6 | -1.12
17 | O=C(NCCN1CCCCC1)c1scnc1Cl | -0.516 | 15.8 | 7.25 | -5.01 | -5.7 | 3.24 | 13.6 | 3.91 | 9.36 | 16.1 | -5.64
18 | Cc1ccc(CNC(=O)NCCCn2nc3ccccn3c2=O)s1 | -7.23 | 16.2 | -11 | 15.3 | 6.89 | -18.8 | 5.95 | 7.36 | 6.4 | -70.4 | -16.6
19 | O=C(O)c1cc(S(=O)(=O)Nc2ccc(Cl)cc2)cc2c1OCCO2 | -4.18 | -8.86 | 4.72 | 2.13 | -2.97 | 4.09 | 8.75 | -2.12 | -18.8 | -15.2 | -21.4
20 | NCC(=O)N1CCCC(c2cncc(Nc3ncccn3)n2)C1 (configuration not stated) | -3.81 | 9.46 | 17.7 | 18 | -2.57 | -3.48 | 10.3 | 5.7 | 5.38 | 11.7 | 2.63
21 | CN(Cc1cccs1)C(=O)CN1CCCC1Cn1cncn1 (configuration not stated) | -1.48 | 10.4 | -63.7 | 2.24 | -1.08 | -5.52 | 20.3 | -3.55 | 7.53 | 13.6 | -2.25
22 | CCc1nc2n(n1)CC(NCC(=O)Nc1ccc(Cl)cn1)CC2 (configuration not stated) | -0.524 | 10.1 | -6.65 | -1.69 | -7.65 | 3.04 | 5.82 | 12.9 | 0.493 | 3.8 | -7.63
